High-throughput results (PubChem)
The full list was thinned out, with hits kept by preference.
Tg IFNy HTS = T. gondii growth inhibition under IFN-gamma. AID 1259416. activity change, negative = inhibition, % (test concentration not listed). Toxoplasma gondii growth in IFN-gamma-treated host cells; active compounds read low. 3.8% of 69,000 active; in the data active = activity change below about -70%, passing the limit was not always enough;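 note: host cells are HeLa cells infected with Toxoplasma gondii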
Numbers without * were called inactive; i = inactive.

SMILES	Tg IFNy HTS
C=CCn1c(=O)c(C(=O)Nc2nccs2)c(O)c2ccccc21	67.5
Cc1cccc(-c2nnc(-c3nc(NCc4cccnc4)c4ccccc4n3)o2)c1	231.8
CCS(=O)(=O)N1CCC2(CC1)OC(=O)C(C)=C2C(=O)NCc1cccnc1	13.0
Cc1cccc(OC2CCN(C(=O)c3nc4ccccc4n(C)c3=O)CC2)c1	7.3
CCc1cc(N2CC(c3ccncc3)C2)nc(N2CCCC2)n1	-1.0
CSc1cccc(NC(=O)N2CCCCC2CCN2CCCC2=O)c1 (stereo unspecified)	3.7
Cc1cccnc1[C@H](C)NC(=O)Cn1cc(C)c(=O)[nH]c1=O	1.3
CCOC(=O)c1oc2ccccc2c1NC(C)=O	15.7
CN1CCc2onc(Cn3ccnc3)c2C1	39.2
Cc1cc(N2CCOCC2)ccc1Nc1nc(NC2CCCCC2)c2[nH]cnc2n1	-58.1
O=C(CN1C(=O)CCc2cc(S(=O)(=O)N3CCCCC3)ccc21)Nc1cccc(Cl)c1	-88.4*
c1ccc(COC2CCN(Cc3cccc4nccnc34)CC2)cc1	-6.5
CC(CNc1nc(-c2nnc(-c3ccccc3)o2)nc2ccccc12)c1ccccc1 (stereo unspecified)	-115.4*
O=C(NCc1ccc(Cl)cc1)c1c(O)c2ccccc2n(-c2ccccc2)c1=O	-124.4*
COc1ccccc1-c1cc(C(=O)NCCn2nc(C)nc2C)no1	-9.3
CCOC(=O)C1(Cc2cccc(OC)c2)CCCN(Cc2ccc(N3CCNC3=O)cc2)C1 (stereo unspecified)	-9.0
CCN1C[C@H]2[C@@H](OC)CCN(S(=O)(=O)c3cn(C)cn3)[C@H]2C1	1.8
CC(=O)N1CCN(c2cc(C)nc(C3CCCN3C(=O)Cn3cccn3)c2)CC1 (stereo unspecified)	-2.4
Clc1ccc(Nc2nc(Nc3ccc(Cl)cc3)nc(Oc3ccccc3)n2)cc1	-100.2*
COc1cccc(NC(=O)Nc2ccc3c(c2)C(=O)N(C)C[C@H](OC)[C@H](C)CN[C@H](C)CO3)c1	73.4
CS(=O)(=O)c1ccc(-c2cccc3[nH]ccc23)cc1	62.4
CC(=O)Nc1cccc(-c2cc(C(F)(F)F)cc3[nH]cnc23)c1	-77.3*
CN(Cc1cc2n(n1)CCCNC2)Cc1ncc[nH]1	3.4
Cc1[nH]nc(CCC(=O)N2CCCC3(CNC(=O)O3)C2)c1C (stereo unspecified)	-52.7
CCOC(=O)N1CCC2(CC1)OC(=O)C(C)=C2C(=O)NC1CCCCC1	69.7
SMILES	Tg IFNy HTS
Cc1noc(C)c1NC(=O)Nc1ccc2c(c1)C(=O)N([C@@H](C)CO)C[C@@H](C)[C@@H](CN(C)S(=O)(=O)c1cccs1)OCCCC[C@H](C)O2	i
COc1cc([C@@H]2c3cc4c(cc3C(OC3OC5COC(C)OC5C(O)C3O)C3OCC(=O)[C@@H]32)OCO4)cc(OC)c1O (stereo partly specified)	-81.0*
C=CCOCC12CCCOC1CCN(C(=O)Cc1ccsc1)C2 (stereo unspecified)	-33.6
Cc1oc(-c2cccc(Cl)c2)nc1CN1CCCC(C(=O)NC2CCCCCC2)C1 (stereo unspecified)	-56.1
Cc1ccc(=O)n(CC(=O)N2C[C@H](C(=O)N(C)C)[C@]3(COc4ccccc4C3=O)C2)n1	12.9
O=C(c1cnc2ccccc2c1)N1CCC2(CC(=O)N(c3cccc(F)c3)C2)C1 (stereo unspecified)	-74.3*
COc1ccc(C2NC(C(=O)O)CS2)cc1O (stereo unspecified)	7.1
O=C(NCc1cccc(F)c1)c1nc(CS(=O)(=O)c2ccc(Cl)cc2)no1	-86.9*
CC(C)c1nn(-c2ncccc2C(F)(F)F)c(=O)o1	4.0
CC/C(=C(\c1ccc(O)cc1)c1ccc(OCCN(C)C)cc1)c1ccccc1	-97.6*
O=C(Nc1ccc(OC(F)(F)F)cc1)c1cscc1Sc1ccc(Cl)cc1	-52.5
NC(=O)c1cccnc1N1CCC(n2cc(CC3CCCCC3)nn2)CC1	194.9
COc1cc2ncnc(Nc3cccc(Cl)c3)c2cc1OC	-69.6
CCC(CC)C(=O)N1CCC[C@]2(C(=O)N3CCOCC3)CN(Cc3cnn(C)c3)C[C@H]2C1	3.3
COc1ccc(C(C)NC(=O)c2ccc(NC(C)=O)c(C)c2)cc1F (stereo unspecified)	1.6
O=C(NC(NC(=S)Nc1ccc(F)c([N+](=O)[O-])c1)C(Cl)(Cl)Cl)C(c1ccccc1)c1ccccc1 (stereo unspecified)	-81.1*
O=C(Cn1ncc2c(N3CCCCC3)ncnc21)NCc1ccccc1	-91.8*
O=C(CCc1cccnc1)N1CCC2(CN(Cc3ccc(C(F)(F)F)cc3)C2)C1	-2.9
